Screens (PubChem BioAssay)
Pf Dd2 inh – inhibitors of Plasmodium falciparum Dd2 growth; P. falciparum Dd2 growth, SYBR Green, 72 h; Potency, µM (titrated, usually from 28.9 µM), for the others: top-dose activity, negative = inhibition, most hits filed as inhibitors; hit rate 4.3% among 120,000; AID 1347417; active = well fitted inhibition curve with a large enough effect;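 also: plate controls were DMSO vehicle for no effect and reference drug for full effect; nearly all actives have a fitted effect of over 65% in size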
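Readout: SYBR Green fluorescence, 485 nm excitation, 535 nm emission, after ~16 h lysis at 37C. Before that, Dd2-infected red cells (2.5% hematocrit) grew 72 h with compound, 29 uM top final concentration.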
* hit, by the source's call; i = inactive; [ ] = another dose, or the depositor's remark. Shown is part of a subset that was picked to be rich in hits. Potency is read from the fitted curve at half-maximal effect.

SMILES | Pf Dd2 inh
C[S+](=O)([O-])N1C[C@H](C(=O)N2CCN(c3ccccn3)CC2)C[C@@H]1c1ccc(F)cc1 | i
COc1ncccc1-c1cnc2[nH]cc(CC(=O)Nc3ccccc3C)c2c1 | 10µM*
COCC1(CNC(=O)c2cccc(OC)c2)C[C@@H](O)[C@@H](O)C1 (stereo partly drawn) | -5%[44.1 µM]
COc1ccc(OC)c(NC(=O)CC2CCCN(c3cnn(C)c(=O)c3)C2)c1 (stereo not drawn) | -8%
O=C(C1CCCC1)N1CC2(CCCN(Cc3ccc(Cl)cc3)C2)Cc2ccccc21 (stereo not drawn) | 13µM*
CCC(CC)C(=O)N1CCC(Oc2nccnc2N(C)C)C1 (stereo not drawn) | -14%
CN(C)C(=O)c1cccnc1CCC1COc2ccccc2O1 (stereo not drawn) | -1%
COc1ccc(Cl)cc1NC(=O)c1cnc(SC)nc1-c1ccccc1 | 8%
CN(C)C[C@@H]1CN(Cc2ccccc2)C[C@H]1NC(=O)c1nccn1C | -18%
CC1(C)[C@H]2CC[C@@H](CNC(=O)c3cc(F)ccc3Br)[C@@H]1C2 | -29%[44.1 µM]
CCc1nc2c(c(-c3ccc(Cl)cc3)n1)CCN(Cc1ccc(NC(C)=O)cc1)CC2 | 2.5µM*
CC(C)C(NS(=O)(=O)c1cccc2cccnc12)C(=O)Nc1ccc(OC(F)(F)F)cc1 (stereo not drawn) | 10µM*
COc1ccc(CNC(=O)[C@@H]2Cc3nc[nH]c3CN2Cc2ccc(CO)o2)cc1 | i
C[S+](=O)([O-])N1CCC(Cn2ccc3c(N4CCOCC4)nc(-c4cccc5[nH]ncc45)cc32)CC1 | i
COCc1nc(C2CCCN(C(=O)Nc3ccccc3C)C2)no1 (stereo not drawn) | 30%
COC[C@@H]1CN(C(=O)Cc2cccc(OC)c2)C[C@H]1c1nc(C)no1 | 14%
COc1ccc(-c2nnc([C@H]3CCN(S(=O)(=O)Cc4ccccc4)C3)o2)cc1 | 10µM*
Cn1cc(-c2nc(N3CCOCC3)cc3c2CN(c2ccccc2)C3=O)cn1 | -8%[44.1 µM]
Cc1oc(C(O)c2ccccc2F)nc1C(=O)Nc1ccccc1C(N)=O (stereo not drawn) | i
Cn1c([C@H]2CCN(Cc3cccc(C#N)c3)C2)nc2ccccc21 | 10µM*
CCN1CC(CN(C)Cc2cn(-c3ccccc3C)nc2-c2ccc(OC)c(F)c2)CC1=O (stereo not drawn) | 10µM*
C=CCN(CC=C)C(=O)c1ccc(CN2C(=O)NC3(CCS(=O)(=O)CC3)C2=O)cc1 | -18%
CN(CC1CCOCC1)S(=O)(=O)c1cccc(Cl)c1 | 16%
O=C(c1cc2ccccc2o1)N1CCCC2(CNS(=O)(=O)c3cccnc3O2)C1 (stereo not drawn) | 11%
CCN(CC)C[C@H]1CN2CC[C@H]1C[C@@H]2CNS(=O)(=O)c1ccccc1 | i
SMILES | Pf Dd2 inh
CCNC(=O)NC[C@H]1C[C@@H]2CCN1C[C@@H]2c1cc(-c2ccc(N(C)C)cc2)nc(C)n1 | -4%[44.1 µM]
Cc1cc(-n2c(C)nc3ccccc3c2=O)ccc1NC(=O)c1cccc([N+](=O)[O-])c1 | 8.9µM*
C[S+](=O)([O-])N1CCC2(CC1)CC(Cc1ccccc1)=NO2 | 17%
O=C1[C@@H]2C[C@@H](O)CN2C2(CN(C3CCC(F)(F)CC3)C2)C(=O)N1Cc1cccc(Cl)c1 | i
Cc1noc(C)c1C(=O)N1Cc2ccccc2CC2(CCCN(CC3CCNCC3)C2)C1 (stereo not drawn) | -12%
COc1ccc(C)cc1NC(=O)c1oc2ccc(S(=O)(=O)N(C)C3CCCCC3)cc2c1C | 29%
O=C(CCC1CCN(S(=O)(=O)c2ccc(F)cc2)CC1)NCc1nc2ccccc2[nH]1 | -9%
CCSc1ncc(Cl)c(C(=O)N2CCN(c3ccccc3OC)CC2)n1 | 34%
CC(C)c1nnc(C2CN(C(=O)C3(c4ccccc4)CC3)CC23CCOCC3)o1 (stereo not drawn) | -19%
COc1cc(OC)c(C(=O)N2CC[C@H](CO)[C@@H](O)C2)cc1OC | -3%
O=C(N[C@@H]1CNCCC[C@H]1O)c1ccc(OCCN2CCOCC2)cc1 | 4%[44.1 µM]
Cc1nc2c(c(-c3ccc(O)cc3)n1)CN(Cc1cccn1C)CCC2 | -31%
O=C(CC1CCCC1)N1CCC(c2nc(CCOc3ccc(F)cc3)no2)C1 (stereo not drawn) | i
CC1CCN(S(=O)(=O)c2ccc3nc(N4CCN(c5ccc(F)cc5)CC4)ccc3c2)CC1 | 50%
COc1ccc(CN2CCC3(CC2)C(=O)NCN3Cc2ccc(Cl)cc2)cc1 | 3.2µM*
COc1ccc(C(=O)N2CCOC3(CCN(C(=O)C4CCN(C)CC4)CC3)C2)cc1 | 5%
Cc1cc(CNC(=O)[C@@H]2CCC[C@@H](NC(=O)C(C)(C)C)CN(C)C(=O)C2)no1 | 5%[44.1 µM]
O=C(C1CCCC1)N1CC2(CCN(C3COC3)CC2)Cc2ccccc21 | 17%
CCCC1(C(=O)O)CCCN(C(=O)c2cccc(OC)c2OC)C1 (stereo not drawn) | -24%
Cc1nc2ccccc2c(=O)n1-c1ccc(NC(=O)c2ccc([N+](=O)[O-])cc2)cc1 | 15%
O=C(N1CCCCC1)N1CCCC1c1nnc2n1CCNC2 (stereo not drawn) | -6%
CC(=O)N1CCCCC1c1nnc2n1CCNC2 (stereo not drawn) | 16%[44.1 µM]
Cc1cnc(CC2CCN(S(=O)(=O)c3ccc4c(c3)CCC4)C2)n1CC1CC1 (stereo not drawn) | -16%
CCn1cc(CN2CCC(N3C(=O)C4(CCCC4)C3c3ccccc3)CC2)cn1 (stereo not drawn) | 1.6µM*
CN(Cc1ccccc1)C(=O)C1(c2ccc(NC(=O)C3CC3)cc2)CCCCC1 | 4.5µM*
SMILES | Pf Dd2 inh
COc1ccc(-c2ncc3c(n2)OCCN(C)C3=O)cc1OC | i
CCc1cccc(NC(=O)N2c3ccccc3CC2c2nc(CCOC)no2)c1 (stereo not drawn) | i[5.79 µM]
O=C(Nc1cccc(Cl)c1)[C@@H]1C[C@@H](c2ccc(F)cc2)N([S+](=O)([O-])c2ccccc2)C1 | -3%
COCCNc1c(-c2noc(C)c2C(=O)Nc2ccc(F)c(OC)c2)cnn1C | 1%[44.1 µM]
CC(C)NC(=O)c1cc(-c2cccc(C(F)(F)F)c2)c2nncn2n1 | 4%
Cn1nc(C(=O)Nc2ccc3c(c2)C(=O)N2CCC[C@H]2C(=O)N3)c2ccccc21 | -16%
CC(C)(C)c1nc(C(=O)NCc2ccc(F)cc2)n2ccccc12 | -10%
Cc1nc(-c2ccc(N(C)C)cc2)cc([C@H]2CN3CC[C@H]2C[C@@H]3COC(=O)NC(C)C)n1 | -4%
C#CCNC(=O)c1nc(-c2cccnc2)c2ccccn12 | i
CCc1nc2c(c(-c3ccc(Cl)cc3)n1)CN(Cc1ccc(OC)cc1)CC2 | 11µM*
O=C1NC2(CCN(Cc3ccc(F)cc3)CC2)Oc2ccccc21 | 10µM*
COc1ccc(NCCN2CCCC2)cc1 | -8%[44.1 µM]
O=C(CCC[C@@H]1[C@H]2CCCN3CCC[C@@H](CN1Cc1cccnc1)[C@@H]23)Nc1cccnc1 | i
C#CCN1C(=O)C(O)(CC(=O)c2ccc(OC)c(OC)c2)c2cc(Br)ccc21 (stereo not drawn) | -15%
CCCCN(C)CC(O)Cn1cc(/C=C/C(=O)c2ccc(OCC)cc2)c2ccccc21 (stereo not drawn) | 3.5µM*
